Experimental data published in PubChem BioAssay (Tox21).
Results filed as inconclusive are left out. A call without a number means that no potency is given here. Active and inactive are the calls of the source. Unless noted, the call rests on the fitted dose curve; in most records, active means well fitted curve in the direction sought with a large enough effect in the repeat runs; inconclusive means weak or mixed curves; inactive means no such curve, though single readings can be large; an effect the other way counts as inactive or inconclusive.

Tests used:
[1] = qHTS assay for small molecule agonists of the p53 signaling pathway (AID 651631; calls by dose curve; further: nearly all actives have a fitted effect of over 15% in size; further: potency means the concentration at half of the fitted maximal effect)
How it was run: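 Quantitative high-throughput format: 4,000 p53RE-bla HCT-116 cells/well, 5 h pre-incubation, 16 h compound exposure at 37 °C, 2 h room-temperature substrate step, fluorescence intensity measured.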

[2] = qHTS assay for small molecules that induce genotoxicity in human embryonic kidney cells expressing luciferase-tagged ATAD5 (AID 651632); further: nearly all actives have a fitted effect of over 15% in size
How it was run: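 Increased luciferase signal from ATAD5-tagged reporter cells indicates DNA-damage-driven ATAD5 induction. HEK293T cells are treated for 16 hr at 37C before detection with Amplite.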

[3] = qHTS assay for small molecule agonists of the p53 signaling pathway - cell viability (AID 651633; calls by dose curve;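 further: p53RE-bla HCT reporter cells with a stable beta-lactamase p53 reporter; series mostly up to about 83 µM; nearly all actives have a fitted effect of over 30% in size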)
How it was run: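 p53RE-bla cells, seeded at 4,000 per well and rested 5 h at 37 C/5% CO2, received compounds in DMSO for 16 h at 37 C. CellTiter-Glo was then added, and luminescence was read after 30 min at room temperature to gauge cytotoxicity.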

[4] = qHTS assay for small molecules that induce genotoxicity in human embryonic kidney cells expressing luciferase-tagged ATAD5 - cell viability (AID 651634; calls by dose curve; further: nearly all actives have a fitted effect of over 25% in size)
How it was run: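 Cytotoxicity counterscreen in HEK293T cells bearing an ATAD5-luciferase reporter: live-cell protease activity measured by CellTiter-Fluor fluorescence after 15.5 hr compound exposure.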

[5] = qHTS assay for small molecule disruptors of the mitochondrial membrane potential - cell viability (AID 720634; calls by dose curve;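 further: human HepG2 liver cancer cells; series mostly up to about 83 µM; nearly all actives have a fitted effect of over 20% in size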)
How it was run: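 After overnight attachment at 37 C, HepG2 cells received compound or DMSO vehicle for 1 hr. Viability is then taken from ATP-driven luminescence following a 30 min room-temperature CellTiter-Glo step.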

[6] = qHTS assay to test for compound auto fluorescence at 590 nm (red) in HepG2 cells (AID 720674)
How it was run: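 Intrinsic compound fluorescence in the red window (Ex/Em 540/590 nm) is measured in attached HepG2 cells exposed for 1 hr, DMSO vehicle as baseline, benchmarked to Rose Bengal sodium.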

[7] = qHTS assay to test for compound auto fluorescence at 535 nm (green) in HepG2 cells (AID 720675)
[8] = qHTS assay to test for compound auto fluorescence at 460 nm (blue) in HEK293 cells (AID 720678); further: potency means the concentration at half of the fitted maximal effect
How it was run: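 Blue read-out at excitation 405 nm and emission 460 nm follows overnight compound exposure of HEK293 cells at 37C in 5% CO2. Activity is given as auto fluorescence equivalency to triamterene.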

[9] = qHTS assay to test for compound auto fluorescence at 590 nm (red) in HEK293 cells (AID 720679)
How it was run: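 Red channel, Ex/Em 540/590nm; signal expressed as equivalency to Rose Bengal sodium. HEK293, 2,000 cells/well, 10% dialyzed FBS; 23 nL compound pinned after 4-5 hr attachment; overnight 37C/5% CO2 before reading.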

[10] = qHTS assay to test for compound auto fluorescence at 535 nm (green) in HEK293 cells (AID 720680)
[11] = qHTS assay to test for compound auto fluorescence at 460 nm (blue) in HEK293 cell free culture (AID 720681)
How it was run: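 Test compounds were pinned into cell-free culture medium (DMEM with 10% FBS) and fluorescence was read directly at Ex/Em 405/460 nm. Signals were expressed as fluorescence equivalents of triamterene, with DMSO vehicle as control.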

[12] = qHTS assay to test for compound auto fluorescence at 535 nm (green) in HEK293 cell free culture (AID 720682)
How it was run: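 Measurement is a direct plate read of green fluorescence (485 nm in, 535 nm out) after compound addition to serum-supplemented DMEM lacking cells, with fluorescein used to express intensities.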

[13] = qHTS assay to test for compound auto fluorescence at 590 nm (red) in HEK293 cell free culture (AID 720683)
How it was run: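 Tox21 10K library compounds were pinned into cell-free DMEM with 10% FBS and fluorescence was read at excitation 540 nm. Activity is expressed as Rose Bengal sodium equivalency.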

[14] = qHTS assay to test for compound auto fluorescence at 590 nm (red) in HepG2 cell free culture (AID 720684)
How it was run: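 Measured in medium alone (MEM containing 10% FBS) following pintool addition of compound; emission at 590 nm with 540 nm excitation, referenced to Rose Bengal sodium.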

[15] = qHTS assay to test for compound auto fluorescence at 460 nm (blue) in HepG2 cell free culture (AID 720685); further: potency means the concentration at half of the fitted maximal effect
How it was run: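 Compound (23 nL) or DMSO pinned into cell-free MEM with 10% FBS; blue fluorescence read at 405/460 nm excitation/emission, expressed as auto-fluorescence equivalency to triamterene.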

[16] = qHTS assay to test for compound auto fluorescence at 535 nm (green) in HepG2 cell free culture (AID 720686)
[17] = qHTS assay to test for compound auto fluorescence at 460 nm (blue) in HepG2 cells (AID 720687); further: potency means the concentration at half of the fitted maximal effect
How it was run: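 Cells (2,000/well in MEM with 10% FBS) attached overnight at 37 C, then were exposed to compound or DMSO for 1 hr at 37 C, 5% CO2. Fluorescence read at Ex/Em 405/460 nm, expressed as triamterene-equivalent signal.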

[18] = qHTS assay for small molecule disruptors of the mitochondrial membrane potential (AID 720635)
How it was run: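 HepG2 cells (2,000/well) attached overnight at 37C, then took compound for 1 hr at 37C, 5% CO2. Mito-MPS dye was added for 30 min; fluorescence was read at 490/535 nm (monomers) and 540/590 nm (aggregates).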

[19] = molecular target: Glucocorticoid receptor (Homo sapiens) (UniProt P04150); assay: qHTS assay to identify small molecule agonists of the glucocorticoid receptor (GR) signaling pathway (AID 720691; active means well fitted activation curve with a large enough effect in the signal ratio in the repeat runs, not every such curve was filed as active; the % refers to the signal ratio)
Chain of Glucocorticoid receptor (Homo sapiens) (P04150 whole entry, looked up): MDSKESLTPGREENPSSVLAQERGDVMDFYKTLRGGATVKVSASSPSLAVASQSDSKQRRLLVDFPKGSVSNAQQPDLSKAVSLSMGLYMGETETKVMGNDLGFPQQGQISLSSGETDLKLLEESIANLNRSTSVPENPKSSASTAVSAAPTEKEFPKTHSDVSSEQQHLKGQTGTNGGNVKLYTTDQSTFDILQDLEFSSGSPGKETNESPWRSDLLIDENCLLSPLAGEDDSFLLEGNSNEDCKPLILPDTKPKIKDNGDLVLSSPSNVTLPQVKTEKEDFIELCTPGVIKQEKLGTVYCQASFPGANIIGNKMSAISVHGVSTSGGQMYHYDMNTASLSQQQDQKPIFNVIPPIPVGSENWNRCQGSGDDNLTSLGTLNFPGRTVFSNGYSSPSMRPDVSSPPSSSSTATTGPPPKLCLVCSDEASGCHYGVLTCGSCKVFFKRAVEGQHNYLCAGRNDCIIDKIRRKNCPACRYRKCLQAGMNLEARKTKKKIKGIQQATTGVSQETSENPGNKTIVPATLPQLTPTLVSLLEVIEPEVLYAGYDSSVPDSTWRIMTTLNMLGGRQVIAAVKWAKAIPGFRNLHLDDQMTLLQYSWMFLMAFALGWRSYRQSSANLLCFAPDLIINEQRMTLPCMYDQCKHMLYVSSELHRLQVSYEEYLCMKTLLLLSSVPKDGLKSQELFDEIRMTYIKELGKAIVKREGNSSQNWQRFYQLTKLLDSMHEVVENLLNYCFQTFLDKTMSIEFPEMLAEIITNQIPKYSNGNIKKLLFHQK
How it was run: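 Agonist mode in a HeLa line carrying a GRE-controlled beta-lactamase reporter. Compounds act for 18 h at 37 C before a 2 h room-temperature FRET substrate step and fluorescence reading.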

[20] = molecular target: Glucocorticoid receptor (Homo sapiens) (UniProt P04150); assay: qHTS assay to identify small molecule antagonists of the glucocorticoid receptor (GR) signaling pathway (AID 720692; active means well fitted inhibition curve with a large enough effect in the signal ratio in the repeat runs, not every such curve was filed as active; the % refers to the signal ratio)
How it was run: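 Cells plated, rested 4 h at 37 C/5% CO2; compounds in DMSO pin-transferred; dexamethasone added to 5 nM final; 18 h at 37 C; B/G FRET substrate added, 2 h room temperature; fluorescence measured.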
Tags describe the fitted curve by direction and shape or compound fluorescence and quenching.

| SMILES | Potency [1] | Potency [2] | Potency [3] | Potency [4] | Potency [5] | Potency [6] | Potency [7] | Potency [8] | Potency [9] | Potency [10] | Potency [11] | Potency [12] | Potency [13] | Potency [14] | Potency [15] | Potency [16] | Potency [17] | Potency [18] | Potency [19] | Potency [20] |
| --- | --- | --- | --- | --- | --- | --- | --- | --- | --- | --- | --- | --- | --- | --- | --- | --- | --- | --- | --- | --- |
| O=C(O)CCN(C1(C(=O)NO)CCCC1)S(=O)(=O)c1ccc(Oc2ccc(F)cc2)cc1 | inactive | inactive | inactive | inactive | inactive | inactive | inactive | inactive | inactive | inactive | inactive | inactive | inactive | inactive | inactive | inactive | inactive |  |  |  |
| CCCCNS(=O)(=O)c1ccc(C)cc1 | inactive | inactive | inactive | inactive | inactive | inactive | inactive | inactive |  | inactive | inactive |  | inactive | inactive | inactive | inactive | inactive | inactive | inactive |  |
| CCCCCC(C)OC(=O)COc1ccc(Cl)c2cccnc12 (stereo not given) | inactive | inactive | inactive | inactive | inactive | inactive | inactive | inactive |  | inactive |  |  | inactive | inactive | inactive | inactive | inactive |  | inactive |  |
| O=C(Oc1ccccc1)Oc1ccccc1 | inactive | inactive | inactive | inactive | inactive | inactive | inactive | inactive |  | inactive | inactive |  | inactive | inactive | inactive | inactive | inactive | inactive |  |  |
| CC(C)CCCCCOC(=O)CCS | inactive | inactive | inactive | inactive | inactive | inactive | inactive | inactive | inactive | inactive | inactive | inactive | inactive | inactive | inactive | inactive | inactive |  | inactive | inactive |
| O=S(=O)(O)c1ccc(Nc2nc(Nc3ccc(/C=C/c4ccc(Nc5nc(Nc6ccc(S(=O)(=O)O)cc6)nc(N(CCO)CCO)n5)cc4S(=O)(=O)O)c(S(=O)(=O)O)c3)nc(N(CCO)CCO)n2)cc1 | 41.3 µM (active) | inactive | inactive | inactive | inactive | inactive | inactive | 31.6 µM [fluorescent] (active) | inactive | inactive |  |  | inactive | inactive | 35.5 µM [fluorescent] (active) | inactive | 35.5 µM [fluorescent] (active) |  |  |  |
| NC(=O)c1cccc([N+](=O)[O-])c1 | inactive | inactive | inactive | inactive | inactive | inactive | inactive | inactive | inactive | inactive |  | inactive | inactive | inactive | inactive | inactive | inactive |  | inactive | inactive |
| C[C@H]1NCc2cc(-c3ccc4c(=O)c(C(=O)O)cn(C5CC5)c4c3OC(F)F)ccc21 | inactive | inactive | inactive | inactive | inactive | inactive | inactive | inactive | inactive | inactive | inactive | inactive | inactive | inactive | inactive |  | inactive |  | inactive | inactive |
